Cav32 inh = human Cav3.2 channel inhibition, primary screen; O95180; B-score at 10 µM; 100,000 compounds, 4% hits; Cav3.2-expressing cells, Fluo-4 calcium fluorescence FDSS; active compounds read low;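 active = single-dose well whose peak fluorescence ratio is a statistical outlier from its plate by either plate-standardised score or position-corrected B-score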
PostGolgi ctrl = yeast control strain growth, post-Golgi counter-screen | efflux-deficient yeast background strain, growth absorbance A615, 16 h | inhibition, % at 10 µM | 98,000 compounds, 5% hits
PTK2B oligo ant = Pyk2 (human) oligomerization antagonism; Q293 cells, Pyk2 FERM NanoBiT luminescence; active compounds read low; 99,000 compounds, 0.83% hits; Q14289; z-score (the deposit names both 25 µM and 10 µM); AID 1347419;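 active = Z-score of -3 or lower, scaled per plate to the spread of control and sample wells; inactive = z-score above -3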;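 also: negative z-score means lost luminescence so less FERM oligomerization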
PostGolgi yeast = growth inhibition of a yeast mutant, post-Golgi transport screen; 98,000 compounds, 0.9% hits; inhibition, % at 10 µM; post-Golgi transport phenotypic cell assay;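 also: yeast cells grown in 1536-well plates; yeast grown about 18 h at 30C before absorbance read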
Active calls of the source: *; nt = not tested or not shown. Rows were chosen to be rich in hits. Some 8% of all compounds tested hit in one or more screens of this group. Rule as the data show it, unless noted: active = inhibition above about 30%; inactive = the rest.

SMILES | Cav32 inh | PostGolgi ctrl | PTK2B oligo ant | PostGolgi yeast
COc1cccc(-c2csc(N3CCN(C(=S)Nc4ccccc4Cl)CC3)n2)c1 | -4.05* | 24.2 | -0.05 | 6.1
O=C(NCCN1CCN(c2ccccc2)CC1)C1CCN(S(=O)(=O)c2cccc3nonc23)CC1 | 0.267 | -14.4 | 2.06 | -1.9
N#CCCSc1ccccc1NC(=O)c1ccc(S(=O)(=O)N2CCCC2)cc1 | -0.0704 | -0.6 | nt | -8.8
CCCNC(=O)NC(=O)CSc1ccc2c(c1)OCCO2 | -0.0281 | 5.5 | 0.09 | 10.5
Cc1cccc(/C(N)=N/OC(=O)N2c3ccccc3Sc3ccccc32)c1 | -4.92* | 16.9 | 0.72 | 16.9
Cc1ccc(NC(=O)c2c(-c3c(F)cccc3Cl)noc2C)cc1F | -8.29* | 8.7 | -1.1 | 5.3
CCS(=O)(=O)N1CCN(c2ccc([N+](=O)[O-])c(NC(C)c3ccccc3)c2)CC1 (configuration not stated) | nt | 43.9* | -2.18 | 10.2
Cc1ccc(OCCn2c(CCNC(=O)C(C)C)nc3ccccc32)cc1 | -6.9* | -8.4 | 0.77 | 1.0
COc1cccc(C(=O)Nc2nnc(-c3ccc(Cl)cc3)o2)c1 | -5.42* | nt | nt | nt
CCCCCCN(C(=O)CCCCCN1C(=O)NC(c2ccc(-c3ccccc3)cc2)C(C(=O)OCc2ccccc2)=C1C)C(C(=O)NCCCC)c1cccc(C(=O)OC)c1 (configuration not stated) | -0.139 | nt | nt | nt
COC(=O)Cc1ccc(NC(=O)c2ccc(C)c(C)c2)cc1 | 0.502 | -1.2 | 0.75 | -2.5
Cc1cccc2c1CC(C)(C)NC2=C(C#N)C#N | nt | nt | -0.06 | nt
O=C(CSc1nnc(CNc2ccc(F)cc2)o1)N1c2ccccc2Sc2ccccc21 | -5.49* | 50.1* | -0.67 | 10.9
O=C(c1ccco1)N1CCN(C(=O)c2cnn3c2NC(c2cccs2)CC3C(F)(F)F)CC1 (configuration not stated) | 0.389 | 9.6 | -0.27 | 13.5
Cc1cc(C(=O)N[C@H](c2ccccc2)[C@@]2(C)C[C@@H]2[C@@H](C)C(=O)Nc2ccc3ccccc3c2)no1 | -0.0344 | nt | nt | nt
CCSc1nnnn1-c1ccccc1 | -0.411 | -7.4 | -0.21 | -2.8
CC(Nc1cc(N2CCN(C(=O)C(C)(C)C)CC2)ccc1[N+](=O)[O-])c1ccccc1 (configuration not stated) | -4.23* | 26.8 | -2.74 | -0.3
Cc1ccc(CN(C(=O)Cn2nnc3ccccc32)C(C(=O)NCc2ccco2)c2cccs2)cc1 (configuration not stated) | -9.36* | 4.7 | -1.94 | 1.8
NC(=O)c1ccc(C(F)(F)F)n(Cc2ccc(Cl)cc2)c1=O | 1.05 | 20.3 | -0.01 | -2.5
Cc1ccc(C(=O)Nc2ccccc2Oc2ccccc2)cc1[N+](=O)[O-] | -4.07* | 33.9* | -1.05 | -9.1
COc1ccc(S(=O)(=O)NCCSC(C)(C)C)c(Cl)c1Cl | -3.27 | 31.3* | -2.57 | 0.8
CCOC(=O)c1sc(-c2ccccc2)cc1NC(=O)CSc1nnnn1C | -0.363 | 74.0* | -2.8 | 8.8
Cc1ccccc1-n1nnnc1SC1CCOC1=O (configuration not stated) | 0.756 | 35.1* | 1.81 | -1.7
CCOC(=O)Cc1csc(NC(=O)COc2ccc(N(C)S(=O)(=O)c3ccc(C)cc3)cc2)n1 | -6.52* | -2.5 | -3.9* | -6.3
Cc1ccccc1NS(=O)(=O)c1cc(C(=O)Nc2ccccc2-c2ccccc2)ccc1Cl | -3.39* | 26.9 | -1.34 | -8.2
SMILES | Cav32 inh | PostGolgi ctrl | PTK2B oligo ant | PostGolgi yeast
CCNc1nc(NC(C)C)nc(Oc2ccc(OCCOc3ccccc3)nn2)n1 | 0.041 | 16.4 | 0.37 | -10.9
COc1ccc2c(=O)c(-c3cnn(-c4ccccc4)c3)c(C)oc2c1 | -1.91 | 9.6 | -0.96 | 34.0*
CCOc1cccc(NC(=O)C2CC(=O)N(C)C2)c1 (configuration not stated) | 0.112 | 6.1 | 0.76 | -7.2
O=c1cc(CO)occ1OCc1cccc(F)c1 | 0.142 | 33.3* | 0.59 | 10.9
COc1ccc(-c2cc(-c3ccc(OC)cc3)[nH]n2)cc1 | -0.391 | 33.4* | -1.61 | 19.6
O=Cc1cn(CC(=O)N2CCOCC2)c2ccccc12 | 1.26 | nt | 0.31 | nt
COC(=O)c1nc2n(n1)C(c1cc(OC)ccc1OC)C(C(=O)OC1CCCCC1)=C(C)N2 (configuration not stated) | -4.83* | 3.8 | -0.99 | 17.2
COc1ccc(NC(=O)C2=C(C)C(=O)OC23CCC(C)CC3)cc1Cl (configuration not stated) | -1.53 | 16.2 | 0.01 | -8.3
Cc1cccc(NC(=O)c2cnc3scc(C)n3c2=O)c1 | 0.265 | 29.1 | nt | -3.0
Cc1ccc(-n2nnc3c(=O)n(CC(=O)NCC4CCCO4)cnc32)cc1 (configuration not stated) | 0.788 | 3.4 | 0.07 | -2.2
CCCc1ccc(Oc2cn[nH]c2-c2ccc(O)cc2O)cc1 | -3.46 | 99.0* | -2.65 | 97.2*
COc1cccc(NC(=O)N2CCOCC2)c1 | 0.907 | 24.2 | -0.23 | 1.7
CCN(CC)c1nc(OCCNC(=O)Nc2ccccc2)nc(N(CC)CC)n1 | -10.3* | 12.4 | -2.88 | 12.6

Screening results from PubChem BioAssay.
